Measured values from PubChem BioAssay AID1159580 (chemical genetic matrix, 2015).
“And” between values parts separate entries of the source, which are not always exact repeats. Equal entries are not always repeated. Screen size: about 5,500 compounds; about 2,000 (36%) were called active. Roughly 18% stayed inconclusive and do not appear here. Cut-off read from the data, not from the text of the source: active = normalized growth mostly below about 0.91 (no sharp cut-off); inconclusive = no clear call, values can overlap the other calls; inactive = mostly above about 0.92. Some of the results follow.

Experiment: chemical genetic growth profiling, strain panel (AID 1159580);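 note: tested at 20 µM; growth read once vehicle control cultures reached saturation at 30 °C; 1 = growth at the plate median or of vehicle wells; lower values mean less growth of the strain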
Settings: S. cerevisiae deletion strains, growth OD
[1] = locus YGR078C, strain PAC10, active compounds read low
[2] = locus YGR229C, strain SMI1, active compounds read low
[3] = locus YJR075W, strain HOC1, active compounds read low
[4] = locus YMR307W, strain GAS1, active compounds read low
[5] = locus YNL322C, strain KRE1, active compounds read low
[6] = locus YPL055C, strain LGE1, active compounds read low

Measured: normalized growth

CN(C)CCOC(c1ccc(Cl)cc1)c1ccccn1 (stereo unspecified)
inactive: locus YAL021C, strain ccr4, active compounds read low 1.04 | locus YAL026C, strain drs2, active compounds read low 1.05 | locus YAL030W, strain snc1, active compounds read low 1.03 | locus YBL061C, strain skt5, active compounds read low 1.04 | locus YBR009C, strain hhf1, active compounds read low 1.02 | locus YBR021W, strain FUR4, active compounds read low 0.966 | locus YBR023C, strain chs3, active compounds read low 1.03 | locus YBR171W, strain sec66, active compounds read low 1.02 | locus YBR229C, strain ROT2, active compounds read low 1 | locus YBR231C, strain swc5, active compounds read low 1.01 | locus YBR279W, strain paf1, active compounds read low 1.02 | locus YCL011C, strain gbp2, active compounds read low 1.01 | locus YCL016C, strain dcc1, active compounds read low 1.01 | locus YCL029C, strain bik1, active compounds read low 0.999 | locus YCL069W, strain vba3, active compounds read low 1.02 | locus YCR088W, strain abp1, active compounds read low 1.01 | locus YDL005C, strain med2, active compounds read low 1.03 | locus YDL035C, strain GPR1, active compounds read low 0.978 | locus YDL040C, strain nat1, active compounds read low 1.02 | locus YDL074C, strain BRE1, active compounds read low 1.03 | locus YDL101C, strain DUN1, active compounds read low 1.04 | locus YDL185W, strain tfp1, active compounds read low 1 | locus YDL192W, strain arf1, active compounds read low 1.01 | locus YDR001C, strain nth1, active compounds read low 1.02 | locus YDR069C, strain doa4, active compounds read low 1.03 | locus YDR101C, strain arx1, active compounds read low 1.01 | locus YDR137W, strain rgp1, active compounds read low 1.01 | locus YDR159W, strain sac3, active compounds read low 1.02 | locus YDR162C, strain NBP2, active compounds read low 0.975 | locus YDR195W, strain ref2 1.02 | locus YDR297W, strain sur2, active compounds read low 1.03 | locus YDR318W, strain mcm21, active compounds read low 0.998 | locus YDR334W, strain swr1, active compounds read low 1.01 | locus YDR335W, strain msn5, active compounds read low 1.03 | locus YDR388W, active compounds read low 1.01 | locus YDR392W, strain spt3, active compounds read low 1.01 | locus YDR502C, strain sam2, active compounds read low 1.03 | locus YEL003W, strain gim4, active compounds read low 1.01 | locus YEL037C, strain rad23, active compounds read low 1.02 | locus YEL061C, strain CIN8 (second series), active compounds read low 1.02 | locus YEL061C, strain CIN8, active compounds read low 1.01 | locus YER015W, strain faa2, active compounds read low 1.04 | locus YER016W, strain bim1, active compounds read low 0.997 | locus YER110C, active compounds read low 1.02 | locus YER111C, strain swi4, active compounds read low 1.03 | locus YER155C, strain BEM2 (second series), active compounds read low 1.02 | locus YER155C, strain BEM2, active compounds read low 1.02 | locus YER167W, strain BCK2, active compounds read low 0.99 | locus YFR010W, strain ubp6, active compounds read low 1.03 | locus YGL078C, strain dbp3, active compounds read low 0.998 | locus YGL086W, strain mad1, active compounds read low 1.01 | locus YGL167C, strain pmr1, active compounds read low 1.01 | locus YGL173C, strain kem1, active compounds read low 1.02 | locus YGL227W, strain vid30, active compounds read low 1.03 | locus YGL240W, strain doc1, active compounds read low 1.04 | locus YGL248W, strain PDE1, active compounds read low 1.04 | locus YGL253W, strain hxk2, active compounds read low 1.03 | [1] 1.02 | locus YGR135W, strain pre9, active compounds read low 1 | [2] 0.983 | locus YGR252W, strain gcn5, active compounds read low 0.947 | locus YHR013C, strain ard1, active compounds read low 1.01 | locus YHR027C, strain rpn1, active compounds read low 1.02 | locus YHR030C, strain SLT2, active compounds read low 1 and 1.02 | locus YHR079C, strain IRE1 (second series), active compounds read low 1.01 | locus YHR079C, strain IRE1, active compounds read low 1 | locus YHR094C, strain hxt1, active compounds read low 1.01 | locus YHR129C, strain ARP1, active compounds read low 1.01 | locus YHR142W, strain chs7, active compounds read low 1.02 | locus YHR200W, strain rpn10, active compounds read low 1.01 | locus YIL066C, strain RNR3, active compounds read low 0.957 | locus YIL073C, strain SPO22, active compounds read low 1 | locus YIL125W, strain kgd1, active compounds read low 0.995 | locus YIR030C, strain dcg1, active compounds read low 1.03 | locus YJL092W, strain hpr5, active compounds read low 1.02 | locus YJL095W, strain BCK1 (second series), active compounds read low 1.01 | locus YJL095W, strain BCK1, active compounds read low 1.07 and 1 | locus YJL115W, strain asf1, active compounds read low 1.02 | locus YJL129C, strain trk1, active compounds read low 1.05 | locus YJL134W, strain LCB3, active compounds read low 1.01 | locus YJL154C, strain vps35, active compounds read low 1.02 | locus YJL164C, strain tpk1, active compounds read low 1 | locus YJL166W, strain qcr8, active compounds read low 1.03 | locus YJL168C, strain set2, active compounds read low 1.02 | locus YJL187C, strain SWE1 (second series), active compounds read low 1.04 | locus YJL187C, strain SWE1, active compounds read low 1.01 | locus YJR043C, strain POL32, active compounds read low 0.968 | locus YJR066W, strain TOR1, active compounds read low 0.981 | [3] 1.03 | locus YKL009W, strain mrt4, active compounds read low 1.02 | locus YKL068W, active compounds read low 0.997 | locus YKL085W, strain MDH1 (second series), active compounds read low 0.989 | locus YKL085W, strain MDH1, active compounds read low 0.989 | locus YKL160W, strain elf1, active compounds read low 1.02 | locus YKL190W, strain CNB1, active compounds read low 1 | locus YKR001C, strain vps1, active compounds read low 1 | locus YKR026C, strain gcn3, active compounds read low 1.03 | locus YKR091W, strain srl3, active compounds read low 1.02 | locus YLL001W, strain dnm1, active compounds read low 1.03 | locus YLL026W, active compounds read low 1.03 | locus YLL041C, strain sdh2, active compounds read low 1.02 | locus YLR027C, strain aat2, active compounds read low 1.03 | locus YLR039C, strain RIC1, active compounds read low 1.02 | locus YLR058C, strain SHM2, active compounds read low 1.01 | locus YLR102C, strain apc9, active compounds read low 1.01 | locus YLR113W, strain HOG1, active compounds read low 0.987 | locus YLR221C, strain rsa3, active compounds read low 1.01 | locus YLR258W, strain gsy2, active compounds read low 1.01 | locus YLR262C, strain YPT6 (second series), active compounds read low 1.04 | locus YLR262C, strain YPT6, active compounds read low 1.05 | locus YLR268W, strain sec22, active compounds read low 1 | locus YLR320W, strain mms22, active compounds read low 1 | locus YLR330W, strain CHS5, active compounds read low 1.01 | locus YLR342W, strain FKS1 (second series), active compounds read low 0.95 | locus YLR342W, strain FKS1, active compounds read low 1.04 | locus YLR357W, strain rsc2, active compounds read low 1.06 | locus YLR370C, strain arc18, active compounds read low 1.01 | locus YLR371W, strain rom2, active compounds read low 1 | locus YLR384C, strain iki3, active compounds read low 1.03 | locus YLR418C, strain cdc73, active compounds read low 1.07 | locus YML016C, strain PPZ1, active compounds read low 1.01 | locus YML032C, strain rad52, active compounds read low 0.998 | locus YML120C, strain ndi1, active compounds read low 1.02 | locus YML124C, strain tub3, active compounds read low 1 | locus YMR058W, strain fet3, active compounds read low 1.03 | locus YMR078C, strain ctf18, active compounds read low 1.01 | locus YMR125W, strain sto1, active compounds read low 1.01 | locus YMR129W, active compounds read low 1.03 | locus YMR205C, strain PFK2, active compounds read low 1.03 | locus YMR223W, strain ubp8, active compounds read low 0.998 | locus YMR231W, strain pep5, active compounds read low 1.03 | [4] 0.976 | locus YNL067W, strain RPL9B, active compounds read low 1.06 | locus YNL071W, strain lat1, active compounds read low 1.01 | locus YNL183C, strain NPR1, active compounds read low 0.941 | locus YNL209W, strain ssb2, active compounds read low 1.02 | locus YNL233W, strain BNI4, active compounds read low 1.04 | locus YNL248C, strain rpa49, active compounds read low 1.04 | locus YNL250W, strain rad50, active compounds read low 1.02 | locus YNL271C, strain bni1, active compounds read low 1.03 | locus YNL298W, strain CLA4, active compounds read low 0.994 | locus YNL307C, strain MCK1, active compounds read low 1.01 | locus YNL322C, strain KRE1 (second series), active compounds read low 1.03 | [5] 1.01 | locus YNR049C, strain mso1, active compounds read low 1.02 | locus YNR052C, strain pop2, active compounds read low 1.01 | locus YOL012C, strain htz1 0.873 | locus YOL147C, strain pex11, active compounds read low 1.01 | locus YOR001W, strain rrp6, active compounds read low 1.04 | locus YOR061W, strain CKA2, active compounds read low 1.01 | locus YOR069W, strain VPS5, active compounds read low 1.01 | locus YOR070C, strain gyp1, active compounds read low 1.01 | locus YOR080W, strain dia2, active compounds read low 1.02 | locus YOR083W, strain WHI5, active compounds read low 1.03 | locus YOR106W, strain vam3, active compounds read low 1.03 | locus YOR136W, strain idh2, active compounds read low 1.01 | locus YOR144C, strain elg1, active compounds read low 1 | locus YOR184W, strain ser1, active compounds read low 0.997 | locus YOR231W, strain MKK1, active compounds read low 0.996 | locus YOR265W, strain rbl2, active compounds read low 1.02 | locus YOR270C, strain vph1, active compounds read low 1.05 | locus YOR290C, strain snf2, active compounds read low 1 | locus YOR316C, strain cot1, active compounds read low 1.01 | locus YPL051W, strain arl3, active compounds read low 1.03 | [6] 0.976 | locus YPL078C, strain atp4, active compounds read low 1.02 | locus YPL106C, strain sse1, active compounds read low 0.993 | locus YPL240C, strain hsp82, active compounds read low 1.01 | locus YPL256C, strain CLN2, active compounds read low 1 | locus YPR119W, strain clb2, active compounds read low 1.01 | locus YPR141C, strain kar3, active compounds read low 1.01 | locus YPR163C, strain tif3, active compounds read low 1 | locus YPR167C, strain met16, active compounds read low 1 | strain wtn01, active compounds read low 0.995

Fc1ccc(C(OCCN2CCN(CCCc3ccccc3)CC2)c2ccc(F)cc2)cc1
active: locus YCL061C, strain MRC1 (second series), active compounds read low 0.881 | locus YDR150W, strain NUM1, active compounds read low 0.78 | locus YDR363W, strain ESC2, active compounds read low 0.851 | [1] 0.868 | [2] 0.0957 | [3] 0.797 | [4] 0.891 | locus YNL153C, strain GIM3, active compounds read low 0.661 | [5] 0.705 | [6] 0.583
inactive: locus YAL040C, strain CLN3, active compounds read low 1.02 | locus YER002W, strain NOP16, active compounds read low 1.06 | locus YMR263W, strain SAP30, active compounds read low 0.997 | locus YNL175C, strain NOP13, active compounds read low 0.972 | locus YNL197C, strain WHI3, active compounds read low 1.08 | locus YNL224C, strain SQS1, active compounds read low 1.05 | locus YOR083W, strain WHI5 (second series), active compounds read low 0.903
